We go through 22 compounds from PubChem BioAssay (EPA / NIEHS).

The structures appear in SMILES notation. Records with an inconclusive call do not appear. Activity calls are given as the source filed them. How the source made its calls: active means hit-call score of the fitted dose curve at least 0.9, where 1 is the maximum; inconclusive means response in the unintended direction; inactive means score below 0.9.

This assay is described as follows: Tanguay_ZF_120hpf_CIRC_legacy: (Legacy) Oregon State University Tanguay Lab 120 Hour Post-fertilization zebrafish Assay for Circulatory Malformation (AID 2283651). In a few lines: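 Embryos are dechorionated at 4 hpf, plated one per well at 6 hpf, then held under static exposure at 28C until 120 hpf. Malformations are recorded as binary calls; mortality excludes other endpoints.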
For the compound `O=C1c2c(O)cccc2Cc2cccc(O)c21`, the outcome was inactive.

As for `NC(=Nc1ccccc1)Nc1ccccc1`, the call was inactive.

As to `COC(=O)CCC(=O)OC`, the call was inactive.

Consider `CN(C)C(=O)NC1(c2ccccc2)CCN(CCC[C@]2(c3ccc(Cl)c(Cl)c3)CCCN(C(=O)c3ccccc3)C2)CC1`, for which the call was inactive.

As to `CCCCC(CC)CO` (configuration not stated), the outcome was inactive.

For `Cc1c(C)c2c(c(C)c1O)CCC(C)(COc1ccc(CC3SC(=O)NC3=O)cc1)O2` (configuration not stated), the result was inactive.

For the compound `CCCC[C@H]1CN(CC2CCOCC2)C(=O)OC12CCN(C1(C)CCN(C(=O)c3c(C)ncnc3C)CC1)CC2`, the outcome was inactive.

With `CCCCc1nc2cccnc2n1Cc1ccc(-c2ccccc2-c2nnn[nH]2)cc1`, the call was inactive.

For `O=C(O)CN(CC(=O)O)CC(=O)O`, the compound was called inactive.

With `CS(=O)(=O)c1ccc([C@@H](C[C@H]2CCC(=O)C2)C(=O)Nc2cnccn2)cc1Cl`, the outcome was inactive.

Take `CCc1nc(N)nc(N)c1-c1ccc(Cl)cc1`: the result was inactive.

Take `COC(=O)[C@H]1[C@H]2C[C@@H]3c4[nH]c5cc(OC)ccc5c4CCN3C[C@H]2C[C@@H](OC(=O)c2cc(OC)c(OC)c(OC)c2)[C@@H]1OC`: the call was inactive.

For `CCOCCOCCO`, the call was inactive.

Turning to `CN(C)CCCN(C)CCCN(C)C`, the result was inactive.

`O=[Si]=O`: the outcome was inactive.

Consider `CCC(C)N(C)C(=O)c1cc2ccccc2c(-c2ccccc2Cl)n1` (configuration not stated), for which the call was inactive.

On to `O=C(O)c1[nH]n(-c2ccc(S(=O)(=O)O)cc2)c(=O)c1N=Nc1ccc(S(=O)(=O)O)cc1`, for which the compound was classed as inactive.

Regarding `CN(C)CCCN1c2ccccc2Sc2ccc(Cl)cc21`, the outcome was inactive.

Take `CC1(C)C(=O)NC(=O)N1CO`: the compound was called inactive.

In the case of `Cc1ccc(C(C)(C)C)c(O)c1`, the compound was classed as inactive.

Regarding `CCCCCCCCCCCCCCOS(=O)(=O)O`, the outcome was inactive.

Regarding `COc1ccc(OC(F)(F)F)cc1CN[C@H]1CCCN[C@H]1c1ccccc1`, the result was inactive.
